# PD-1 reverse act: reversal of PD-1 mediated T-cell inhibition | primary human CD4 T cells, PD-L1 beads, CellTiter-Glo 96 h | activation, % (concentration not given with the values) | 29,000 tested, under 10 active; call rule not given here;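 note: 0% = median vehicle wells and 100% = positive control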
# STK33 kin inh: human STK33 kinase inhibition; AID 2322; 27,000 compounds, 0.44% hits; inhibition, % at 12.5 µM; Q9BYT3; ADP-Glo luminescence, MBP substrate; in the data active = inhibition above about 20%; inconclusive = no clear call, values can overlap the other calls
# Target sequence (Q9BYT3 whole entry, looked up): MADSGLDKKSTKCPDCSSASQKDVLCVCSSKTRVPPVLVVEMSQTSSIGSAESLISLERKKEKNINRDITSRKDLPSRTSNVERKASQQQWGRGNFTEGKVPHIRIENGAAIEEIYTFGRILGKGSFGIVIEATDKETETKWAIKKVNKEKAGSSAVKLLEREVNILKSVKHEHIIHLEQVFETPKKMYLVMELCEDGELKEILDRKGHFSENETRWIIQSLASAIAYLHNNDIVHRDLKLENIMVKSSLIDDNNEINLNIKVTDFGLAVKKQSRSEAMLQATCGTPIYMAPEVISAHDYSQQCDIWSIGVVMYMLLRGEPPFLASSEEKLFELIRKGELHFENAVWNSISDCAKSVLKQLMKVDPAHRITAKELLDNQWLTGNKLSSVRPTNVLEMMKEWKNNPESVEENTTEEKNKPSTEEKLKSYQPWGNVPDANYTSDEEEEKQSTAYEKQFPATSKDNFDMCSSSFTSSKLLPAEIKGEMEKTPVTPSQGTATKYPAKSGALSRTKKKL
# NOMO-1 viab: STK33 inhibitor candidate reducing NOMO-1 cell viability. NOMO-1 AML viability, CellTiter-Glo luminescence, 72 h. inhibition, % (concentration not given with the values). 37,000 compounds, 7.5% hits; in the data active = inhibition above about 80%; inconclusive = no clear call, values can overlap the other calls
# Starred values were filed as active, the others as inactive; u = inconclusive; x = no result given. Shown is part of a subset that was picked to be rich in hits.
SMILES,PD-1 reverse act,STK33 kin inh,NOMO-1 viab
COc1ccc(Cl)cc1NC(=O)CSc1nnc(-c2cc3cc(Br)ccc3o2)n1C,x,3,77
COc1ccc(NC(=O)Nc2cccc3c2O[C@@H](CN(C)Cc2ccc(-c4ccccc4)cc2)[C@@H](C)CN([C@H](C)CO)C3=O)cc1,-2,x,113*
COc1ccc2nc(Sc3c([N+](=O)[O-])nc(C)n3Cc3ccccc3)[nH]c2c1,-14,0,102*
Cc1ccc(S(=O)(=O)Nc2ccc3c(c2)CC(=O)N([C@H](C)CO)C[C@@H](C)[C@H](CN(C)Cc2ccc(C(=O)Nc4ccccc4N)cc2)O3)cc1,-1,x,37
C[C@@H]1CN([C@@H](C)CO)C(=O)c2cc(NC(=O)Nc3ccc(C(F)(F)F)cc3)ccc2O[C@H]1CN(C)Cc1ccc(C(=O)Nc2ccccc2N)cc1,0,x,11
C[C@H](CO)N1C[C@H](C)[C@H](CN(C)Cc2ccc(C(=O)O)cc2)Oc2c(NC(=O)c3nc4ccccc4s3)cccc2C1=O,-1,x,21
c1ccc(-c2nsc(N3CCOCC3)n2)cc1,1,x,-1
C[C@H]1CN([C@@H](C)CO)C(=O)c2cccc(NC(=O)c3ccc(-c4nccs4)cc3)c2O[C@H]1CN(C)CC1CCCCC1,-1,x,4
COc1ccc(OC)c(S(=O)(=O)N2CCC(C(=O)Nc3cccc(C(C)=O)c3)CC2)c1,-1,0,31
CC(=O)Nc1ccc(NC(=O)CN(c2ccc(Cl)c(C(F)(F)F)c2)S(C)(=O)=O)cc1,0,5,99*
C[C@H]1CN([C@@H](C)CO)C(=O)c2cc(NC(=O)Nc3ccc(C(F)(F)F)cc3)ccc2O[C@@H]1CN(C)S(=O)(=O)c1cccs1,x,x,94*
C[C@H]1CN([C@@H](C)CO)C(=O)c2cccc(NC(=O)c3ccncc3)c2O[C@H]1CN(C)Cc1ccc(C(=O)Nc2ccccc2N)cc1,-3,x,36
CC(=O)O[C@H]1[C@H](Oc2ccccc2COC(=O)C2(O)C=CCCC2=O)O[C@H](CO)[C@@H](O)[C@@H]1O (stereo partly drawn),-2,2,26
C[C@H](CO)N1C[C@H](C)[C@@H](CN(C)Cc2ccc(C(=O)Nc3ccccc3N)cc2)Oc2c(NS(=O)(=O)c3ccc(Cl)cc3)cccc2C1=O,0,x,51
COc1ccc(NC(=O)Nc2cccc3c2O[C@H](CN(C)S(=O)(=O)c2ccc(OC)cc2)[C@@H](C)CN([C@H](C)CO)C3=O)cc1,2,x,-1
Cc1ccc(S(=O)(=O)Nc2ccc3c(c2)CC(=O)N([C@@H](C)CO)C[C@H](C)[C@@H](CN(C)Cc2ccc(C(F)(F)F)cc2)O3)cc1,0,6,98*
C[C@H](CO)N1C[C@H](C)[C@H](CN(C)C(=O)Nc2ccc(C(F)(F)F)cc2)Oc2ccc(NC(=O)Nc3ccc(C(F)(F)F)cc3)cc2C1=O,-2,x,74
COC(=O)c1c(NC(=S)Nc2ccc(S(=O)(=O)NC34CC5CC(CC(C5)C3)C4)cc2)sc(C(=O)N(C)C)c1C,0,1,4
C[C@H](CO)N1C[C@H](C)[C@H](CN(C)Cc2ccc(C(F)(F)F)cc2)Oc2c(NC(=O)Nc3ccc(F)cc3)cccc2C1=O,-2,x,69
CNC(=O)N(Cc1cccnc1)Cc1ccccc1Cl,-1,x,32
COc1ccc(CN(C)C[C@@H]2Oc3ccc(NC(=O)CCCCCC(=O)Nc4ccccc4N)cc3CC(=O)N([C@@H](C)CO)C[C@@H]2C)cc1,0,x,127*
O=C(c1ccccc1)N1CN(C2CCCCC2)Cc2c1sc1c2CCCC1,0,x,116*
Cc1cccc(C)c1NC(=O)CN(c1ccc(Cl)c(C(F)(F)F)c1)S(C)(=O)=O,-3,1,-7
C[C@@H]1CCCCO[C@@H](CN(C)Cc2ccc(C(F)(F)F)cc2)[C@@H](C)CN([C@H](C)CO)C(=O)c2cc(NC(=O)C3CCCCC3)ccc2O1,-6,1,108*
N#CC1=C(N)C(C#N)(C#N)C(c2ccccc2)C2=C1CCCC2 (stereo not drawn),-6,x,88*
SMILES,PD-1 reverse act,STK33 kin inh,NOMO-1 viab
C[C@@H]1CN([C@@H](C)CO)C(=O)c2cc(NC(=O)Nc3ccc(F)cc3)ccc2O[C@H]1CN(C)Cc1ccc(Oc2ccccc2)cc1,-2,5,61
CC(Sc1nnc(-c2ccc(Br)cc2)n1-c1ccccc1)C(=O)O (stereo not drawn),0,2,14
C[C@H](CO)N1C[C@H](C)[C@H](CN(C)Cc2ccc(-c3ccccc3)cc2)Oc2c(NC(=O)Nc3ccc4c(c3)OCO4)cccc2C1=O,-4,x,120*
CN(CC(=O)Nc1ccccc1Br)S(=O)(=O)c1ccc2ccccc2c1,2,0,-3
COc1ccc(CN2C(=O)C(O)(CC(=O)c3ccc(Cl)cc3)c3ccccc32)cc1OC (stereo not drawn),1,-4,112*
C[C@H](CO)N1C[C@H](C)[C@H](CN(C)Cc2ccc3c(c2)OCO3)Oc2ccc(NC(=O)CCCCCC(=O)Nc3ccccc3N)cc2C1=O,0,x,47
COc1ccc(-n2nc3cc(C)c(NC(=O)COc4ccccc4)cc3n2)cc1,2,1,8
Cc1ccc2cc3c(nc2c1)N(c1ccccc1)CC3,1,x,15
C[C@@H]1CN([C@H](C)CO)C(=O)c2cc(NC(=O)Nc3ccc4c(c3)OCO4)ccc2O[C@H]1CN(C)Cc1ccc(Oc2ccccc2)cc1,3,1,-2
COc1ccc(S(=O)(=O)N(C)C[C@@H]2OCCCC[C@@H](C)Oc3ccc(NS(=O)(=O)c4ccc(Cl)cc4)cc3C(=O)N([C@H](C)CO)C[C@@H]2C)cc1,x,-8,94*
C[C@H]1CN([C@@H](C)CO)C(=O)c2cccc(NC(=O)CCCCCC(=O)Nc3ccccc3N)c2O[C@H]1CN(C)S(=O)(=O)c1ccccc1,0,x,65
CC(=O)Nc1ccc2c(c1)nc1n2CCN(Cc2ccco2)C1,x,3,24
CC(=O)N[C@@H](Cc1c[nH]c2ccccc12)C(N)=O,x,-1,17
C[C@@H]1CN([C@@H](C)CO)C(=O)Cc2cc(NC(=O)CCC(F)(F)F)ccc2O[C@@H]1CN(C)S(=O)(=O)c1ccccc1,-2,0,17
C/C=C/C=C/C(=O)O[C@@H]1C=C(CO)[C@](O)(CO)[C@@]2(C)CCCC(C)(C)[C@H]12,3,-2,63
C[C@H](CO)N1C[C@H](C)[C@H](CN(C)C(=O)Nc2ccc(C(F)(F)F)cc2)Oc2c(NC(=O)Nc3ccc(C(F)(F)F)cc3)cccc2C1=O,-8,x,u
C[C@H](CO)N1C[C@H](C)[C@H](CN(C)Cc2ccc(-c3ccccc3)cc2)Oc2ccc(NS(=O)(=O)c3ccc(F)cc3)cc2CC1=O,3,2,95*
CCOC(=O)c1nonc1N,0,x,-16
COc1ccc(Cl)cc1NC(=O)C(C)N(c1ccc(C)cc1)S(C)(=O)=O (stereo not drawn),1,-6,31
OC(CNC1CCCC1)Cn1c2ccccc2c2ccccc21 (stereo not drawn),-13,2,96*
C[C@H](CO)N1C[C@H](C)[C@@H](CN(C)C(=O)Nc2ccc(F)cc2)Oc2c(NC(=O)Nc3ccc(C(F)(F)F)cc3)cccc2C1=O,x,x,42
CCC1(COC(NC(=O)c2ccc(Cl)cc2Cl)(C(F)(F)F)C(F)(F)F)COC1,-1,-2,34
O=C(Nc1ccccc1)Nc1ccc2nnsc2c1,1,x,83*
CC1(C)CC(=O)C(C=NCc2ccc(F)cc2)=C(O)C1,0,x,2
COc1ccc(CC(=O)NN2CCN(c3ccccc3)CC2)cc1,0,1,28
CCCc1ccc(O)c(N)c1,-7,x,124*
